This excerpt belongs to a sample that is enriched for hits.
Pf Dd2 inh = qHTS Primary assay for Inhibitors of Plasmodium falciparum Dd2 growth in vitro; Potency, µM (highest dose often 28.9 µM), for the others: at the highest dose activity, negative = inhibition, most hits filed as inhibitors; 120,000 compounds, 4.3% hits; AID 1347417, 2020; P. falciparum Dd2 growth, SYBR Green, 72 h; active = well fitted inhibition curve with a large enough effect;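 also: plate controls were DMSO vehicle for no effect and reference drug for full effect; nearly all actives have a fitted effect of over 65% in size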
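Infected erythrocytes (Dd2, 0.3% parasitemia, 2.5% hematocrit final) are added to compound in RPMI-1640/Albumax II medium, grown 72 h at 37C in low oxygen, then lysed with saponin/Triton-X containing SYBR Green and read by fluorescence.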
* = called active by the depositor; i = inactive; [ ] = dose if it differs, or a comment. Potency is read from the fitted curve at half-maximal effect.

SMILES	Pf Dd2 inh
O=C(c1ccccn1)N1CCC(Cc2nc(-c3ccccc3)n[nH]2)C1 (stereo not given)	2%
O=C(O)[C@]12CCCN[C@@H]1CCN(Cc1cnc(-c3ccccn3)nc1)C2	9%
Cc1nc(C2CCCN(C(=O)Cc3ccc(S(C)(=O)=O)cc3)C2)n[nH]1 (stereo not given)	20%
O=C1COCCN1C1CCN([S+](=O)([O-])c2ccccc2)CC1	29%
COCCN1C(=O)c2cccn2CC1CNC(=O)CN1CCCCCC1 (stereo not given)	2%
CC(C)(C)CN1CCOC[C@H]1c1ncc(-c2ccc(Cl)cc2)[nH]1	-3%[44.1 µM]
CC(C)NC(=O)c1cc(-c2ccc(Cl)nc2)nc2c1cnn2C	-2%
O=C1COc2ccc(-c3ccoc3)nc2CN1Cc1ccc(C(F)(F)F)cc1	13µM*
O=C1COc2ccc(-c3ccncc3)nc2CN1Cc1ccc(F)cc1	i
O=[S+]1([O-])NCC2(CCCN(Cc3cccc4ccccc34)C2)Nc2ccccc21 (stereo not given)	-6%
COc1cccc(S(=O)(=O)N2CCN(C3CCN(C)C3=O)CC2)c1 (stereo not given)	17%
O=C(c1nc(-c2cc(Cl)cc(Cl)c2)c2ccccn12)N1CCN(c2ncccn2)CC1	i
OC[C@@H]1CNC[C@H]1C1CCN(Cc2ccco2)CC1	11%
Cc1ccc(-n2ncc(C(=O)Nc3ccc(C)c(F)c3)c2C2CCN(C(=O)OC(C)(C)C)CC2)cc1C	-16%
Cc1nc(C)c(C(=O)N2CCn3c(nnc3[C@@H]3C[C@@H](O)CN3Cc3ccccc3)C2)s1	-2%
O=C(NC1CC1)[C@@H]1CN(Cc2ccc(OC(F)(F)F)cc2)C[C@H]1CO	13µM*
COc1cccc(-c2cn3c(n2)sc2cc(C(=O)NCCc4ccccc4)ccc23)c1	i
NC(=O)[C@@H]1CCCN1CC[C@H]1CN(C(=O)NC2CCCCC2)CC[C@H]1CC(=O)O	29%[44.1 µM]
Cc1nc2ncnn2c(C)c1CCC(=O)N1CCN(c2cccc(Cl)c2)CC1	7%
CCCCc1cc(C[C@H]2CNCC[C@H]2CC(=O)NCc2ccccc2)no1	-13%[44.1 µM]
CC(C)Cc1ccc(S(=O)(=O)N(C)CC2CCOCC2)cc1	-13%
CC1CCN(S(=O)(=O)c2ccc3nc(N4CCN(c5ccc(F)cc5)CC4)ccc3c2)CC1	50%
O=C(c1cccc(Cl)c1)N1CCN(C2CCN(CCc3ccccc3)C2=O)CC1 (stereo not given)	i
COc1ccccc1CNC(=O)c1ccc2c(c1)N(C)C1CCCN1C2=O (stereo not given)	i
COCc1nc2nc(-c3ccccc3)c(-c3ccccc3OC)cc2n1C	-6%[44.1 µM]
SMILES	Pf Dd2 inh
CN(C)C(=O)c1ccc(OC2CCN(C(=O)c3ccccc3)CC2)nc1	25%
CCc1ccccc1NC(=O)c1cc(-c2ccc(Cl)s2)nc2ccccc12	-5%
CCN1C(=O)c2ccccc2S(=O)c2ccc(C(=O)N3CCN(c4ccccc4OC)CC3)cc21 (stereo not given)	5µM*
COc1cccc(N2CCN(C(=O)c3nn(C)c4c3CSc3ccc(C)cc3-4)CC2)c1	20%
Cc1ccc(C(=O)N2CC(C(=O)NCCc3ccncc3)C3(CCOCC3)C2)cc1C (stereo not given)	-7%
COc1ccc(C2(C(=O)N3CCCC(c4nc(-c5ccccc5)no4)CCNC(=O)CC3)CC2)cc1 (stereo not given)	7.9µM*
Cc1cc2c(cc1C(=O)N1C[C@@H](CN(C)CCO)[C@@H](CO)C1)OCCO2	-21%
CN1CC2(CCN(C(=O)Cn3c(=O)oc4ccccc43)CC2)CC1C(=O)N1CCOCC1 (stereo not given)	-7%
O=C1CC2(CCN([S+](=O)([O-])c3ccccc3)CC2)Oc2ccccc2N1	i
Cc1nn2c(c1-c1ccccc1Oc1ccccc1)N(C(=O)Cc1ccc(O)cc1)CCC2	8.9µM*
CCNC(=O)c1c(C)oc2c1CN(Cc1ccc(Br)o1)CC2	7.9µM*
CCCC(=O)N1CCC2(CC1)C(=O)N(C)c1ccccc12	44%
O=C(c1ccccc1OC(F)(F)F)N1CCC(c2n[nH]c(=O)n2-c2ccccc2)CC1	-5%
Cc1cc(C)cc(OCCn2c(CCNC(=O)C3CCCCC3)nc3ccccc32)c1	10%
CCCc1ccc(S(=O)(=O)N2CCC(c3nnc(-c4cccc(C)c4)o3)CC2)cc1	11µM*
COc1ccc(CC(=O)Nc2sc3c(c2C(=O)Nc2ccc(C)cc2)CCCCC3)cc1	-23%
COc1ccccc1Nc1c2c(nc3ccc(NC(=O)c4ccc(N(C)C)cc4)cc13)CCCC2	5.6µM*
O=C(CCC1N=C2c3ccccc3N=C(SCC(=O)Nc3ccccc3F)N2C1=O)NCc1cccs1 (stereo not given)	-27%
Cc1ccc(NC(=O)N2CCCC(c3nnc(CN(C)C)n3C)C2)cc1C (stereo not given)	-17%
CCCCN(CC)CCNC(=O)c1cc2c(=O)[nH]c3ccccc3c2n1C	i
CN1CCN(C(=O)c2ccc3c(c2)N(Cc2ccc(C(F)(F)F)cc2)C(=O)c2ccccc2S3)CC1	0.4µM*
O=C(COc1ccc(-c2nnc3n2CCCC3)cc1)N1CCN(c2ccc(F)cc2)CC1	3.2µM*
CCCSCCCNC(=O)c1ccc2c(c1)sc1nc(-c3ccc(OCC)cc3)cn12	3.5µM*
COCCNc1cc(N2CCN(C3CCCCC3)CC2)c2noc3c2c1C(=O)c1ccccc1-3	0.89µM*
Cc1ccc(CN2CCC3(CC2)Cc2ccccc2NC3=O)cc1	4.5µM*
SMILES	Pf Dd2 inh
CN1CCN(Cc2c(O)ccc3cc(-c4ccccc4)c(=O)oc23)CC1	10µM*
CCOCCOc1ccccc1C(=O)N1CC[C@@](O)(COC)C(C)(C)C1	0%
Cc1ccc(C(=O)NC2CCCN(c3cc(-c4ccccc4)[nH]n3)C2)cc1 (stereo not given)	i
NC(=O)[C@@H]1CN(C(=O)c2ccco2)C[C@H]1COc1ccccc1	0%
COCCOCC(=O)NC1CCN(C(=O)N2CC3CC(C2)[C@H]2CCCC(=O)N2C3)CC1 (stereo not given in full)	15%
O[C@@H]1C[C@@H](c2nc(Cc3ccccc3)no2)N(Cc2ccc(F)cc2)C1	i
Cc1c(CN(C)c2cc(C3CC(O)C3)nc(N)n2)[nH]c2ccccc12 (stereo not given)	-16%
CCn1cc(C(=O)N2CCN(c3ccccc3OC)CC2)c2cc(OC)c(OC)cc2c1=O	-9%
O=C(c1ccoc1)N1CCC2(CC1)CC(N(Cc1ccc(F)cc1)C1CC1)CCO2 (stereo not given)	13µM*
COc1cccc(CNC(=O)CN2CCCc3nc(C)ncc3C2=O)c1	12%
Cn1c(Cn2ccnc2)nnc1C1CCCN(C(=O)CSCC2CC2)C1 (stereo not given)	-1%
Cc1ccc(-c2ccc3nnc(CNC(=O)c4ccc(Cl)s4)n3n2)cc1	i
CC1=C(C(=O)Nc2ccc(C)cc2C)C(c2ccc([N+](=O)[O-])cc2)n2ncc(C(=O)Nc3ccc(F)cc3)c2N1 (stereo not given)	1µM*
O=C(NCc1cccs1)c1ccc(Cn2c(SCc3cccc(F)c3)nc3cccnc32)cc1	-5%
COc1ccc(CN2C(=O)[C@@H]3C[C@@H](CN3C)Oc3ccccc32)cc1	i
Cc1nc(N2CCC(NC(=O)c3sccc3C)CC2)cc(C(F)(F)F)n1	-1%
FC(F)(F)CN1C2CCC1CN(c1ccccn1)C2	9%[44.1 µM]
C#CCN(C)C(=O)C[C@@H]1CCNC[C@@H]1Cc1cc(COc2ccccc2)on1	10µM*
C=CCNC(=O)[C@@H]1Cc2cn(Cc3ccncc3)c3cccc(c23)[C@H](CC(C)C)N1	-29%[44.1 µM]
Cc1[nH]c2ccccc2c1C1(O)C(=O)N(Cc2ccc(Cl)cc2)c2ccccc21 (stereo not given)	i[5.79 µM]
O=C1CCCCC(Cc2ccccc2)(C(=O)O)N1 (stereo not given)	4%

Screening results from PubChem BioAssay.
